Conditions in all cases: mRNA level, 48 h; actives raise or lower the signal
Read-out in assay [1]: cysteine-aspartic acid protease (CASP8), CASP8 (gene 841)
Nature of the assay: LTEA_HepaRG_CASP8: Life Technologies and Expression Analysis (LTEA) Assay for cysteine-aspartic acid protease (CASP8) using HepaRG (AID 2283480). An outline of the steps:
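Concentration-response in duplicate up to 100 uM (half-log steps, 0.5% DMSO) on differentiated HepaRG cultures for 48 h. Expression change of CASP8 mRNA is determined by TaqMan qRT-PCR with housekeeping-gene normalization.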

Read-out in assay [2]: Cytochrome P450 (CYP2B6), CYP2B6 (gene 1555)
Nature of the assay: LTEA_HepaRG_CYP2B6: Life Technologies and Expression Analysis (LTEA) Assay for Cytochrome P450 (CYP2B6) using HepaRG (AID 2283481). An outline of the steps:
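Using 48 h treatment of HepaRG cells in serum-free induction medium, concentrations spanned half-log steps from 100 uM in 0.5% DMSO vehicle. CYP2B6 mRNA induction or loss is scored by qRT-PCR against DMSO.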

Read-out in assay [3]: Cytochrome P450 2C19 (Homo sapiens) (UniProt P33261)
Nature of the assay: LTEA_HepaRG_CYP2C19: Life Technologies and Expression Analysis (LTEA) Assay for CYP2C19 using HepaRG (AID 2283482). Summed up: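 Human HepaRG liver cells received test chemicals for 48 h (highest 100 uM, half-log dilutions in 0.5% DMSO). CYP2C19 mRNA induction or loss is read by multiplexed qRT-PCR and fitted in both directions versus vehicle.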

Read-out in assay [4]: CYP2C8 (gene 1558)
Nature of the assay: LTEA_HepaRG_CYP2C8: Life Technologies and Expression Analysis (LTEA) Assay for CYP2C8 using HepaRG (AID 2283483). An outline of the steps:
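This is a transcriptional endpoint in HepaRG cultures: 48 h exposure, highest concentration 100 uM. CYP2C8 mRNA is quantified by TaqMan qRT-PCR.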

Read-out in assay [5]: CYP2C9 (gene 1559)
Nature of the assay: LTEA_HepaRG_CYP2C9: Life Technologies and Expression Analysis (LTEA) Assay for CYP2C9 using HepaRG (AID 2283484). An outline of the steps: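 Eight-point concentration-response (highest 100 uM, half-log dilutions) in HepaRG cells for 48 h; CYP2C9 expression by qRT-PCR normalized to ACTB, GAPDH, POLR2A. Bidirectional fit, DMSO baseline.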

Read-out in assay [6]: CYP2E1 (gene 1571)
Nature of the assay: LTEA_HepaRG_CYP2E1: Life Technologies and Expression Analysis (LTEA) Assay for CYP2E1 using HepaRG (AID 2283485). Summed up: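 Readout is qRT-PCR of CYP2E1 mRNA, normalized to three housekeeping genes and fitted bidirectionally against 0.5% DMSO. HepaRG cells were dosed 48 h at eight concentrations, highest 100 uM with half-log dilutions.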

Read-out in assay [7]: CYP4A11 (gene 1579)
Nature of the assay: LTEA_HepaRG_CYP4A11: Life Technologies and Expression Analysis (LTEA) Assay for CYP4A11 using HepaRG (AID 2283486). An outline of the steps: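 Readout is CYP4A11 mRNA induction or suppression (qRT-PCR, ACTB/GAPDH/POLR2A normalization) in human HepaRG cells after 48 h chemical treatment, concentrations to 100 uM in 0.5% DMSO, fitted bidirectionally against vehicle.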

Read-out in assay [8]: Cytochrome P450 3A4 (Homo sapiens) (UniProt P08684)
Nature of the assay: LTEA_HepaRG_CYP3A4: Life Technologies and Expression Analysis (LTEA) Assay for CYP3A4 using HepaRG (AID 2283487). Summed up:
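In a human hepatic line (HepaRG), duplicate wells were treated 48 h with up to 100 uM chemical in half-log dilutions. Endpoint: CYP3A4 mRNA induction or loss relative to 0.5% DMSO vehicle, by qRT-PCR.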

Read-out in assay [9]: DNA damage-inducible transcript 3 (DDIT3), DDIT3 (gene 1649)
Nature of the assay: LTEA_HepaRG_DDIT3: Life Technologies and Expression Analysis (LTEA) Assay for DNA damage-inducible transcript 3 (DDIT3) using HepaRG (AID 2283488). An outline of the steps: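 Cells are human HepaRG liver cells treated for 48 h with eight half-log concentrations up to 100 uM in 0.5% DMSO. Transcript levels come from qRT-PCR normalized to three housekeeping genes, with activity fitted in both directions relative to vehicle.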

Read-out in assay [10]: Pro-epidermal growth factor (Homo sapiens) (UniProt P01133)
Nature of the assay: LTEA_HepaRG_EGF: Life Technologies and Expression Analysis (LTEA) Assay for Epidermal growth factor (EGF) using HepaRG (AID 2283489). An outline of the steps: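 EGF expression changes in human HepaRG cells are scored by bidirectional fitting relative to 0.5% DMSO controls. Chemicals are tested at eight half-log concentrations up to 100 uM for 48 h in serum-free induction medium.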

Read-out in assay [11]: Early growth response protein 1 (EGR1) transcription factor, EGR1 (gene 1958)
Nature of the assay: LTEA_HepaRG_EGR1: Life Technologies and Expression Analysis (LTEA) Assay for Early growth response protein 1 (EGR1) transcription factor using HepaRG (AID 2283490). Summed up:
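EGR1 expression change in human HepaRG after 48 h chemical exposure, assessed by housekeeping-normalized qRT-PCR; concentration-response up to 100 uM, fitted in both directions against DMSO controls.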

Read-out in assay [12]: Ezrin (EZR), EZR (gene 7430)
Nature of the assay: LTEA_HepaRG_EZR: Life Technologies and Expression Analysis (LTEA) Assay for Ezrin (EZR) using HepaRG (AID 2283491). An outline of the steps: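 Gain or loss of EZR mRNA is scored relative to 0.5% DMSO in human HepaRG cultures treated 48 h with test chemicals in duplicate, eight half-log concentrations from 100 uM.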

Read-out in assay [13]: Cytochrome P450 3A7 (Homo sapiens) (UniProt P24462)
Nature of the assay: LTEA_HepaRG_CYP3A7: Life Technologies and Expression Analysis (LTEA) Assay for CYP3A7 using HepaRG (AID 2283492). An outline of the steps:
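Cells were thawed, plated, cultured 48 h, then treated for a further 48 h with chemicals (eight-point half-log series from 100 uM, 0.5% DMSO). RNA was isolated and CYP3A7 expression quantified by qRT-PCR normalised to ACTB, GAPDH and POLR2A.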

Read-out in assay [14]: CYP3A5 (gene 1577)
Nature of the assay: LTEA_HepaRG_CYP3A5: Life Technologies and Expression Analysis (LTEA) Assay for CYP3A5 using HepaRG (AID 2283493). Summed up: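 Human HepaRG hepatic cells receive 48 h chemical treatment at eight concentrations (half-log steps from 100 uM) in 0.5% DMSO. Expression of CYP3A5 is quantified by Fluidigm qRT-PCR and normalized to three reference genes.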

Read-out in assay [15]: Fatty Acid-Binding Protein 1 (FABP1), FABP1 (gene 2168)
Nature of the assay: LTEA_HepaRG_FABP1: Life Technologies and Expression Analysis (LTEA) Assay for Fatty Acid-Binding Protein 1 (FABP1) using HepaRG (AID 2283494). Summed up:
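Values reflect bidirectional concentration-response fitting of FABP1 mRNA change against 0.5% DMSO controls. Human HepaRG cultures received eight half-log doses (top 100 uM) for 48 h; expression quantified by TaqMan qRT-PCR with housekeeping-gene normalization.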

Read-out in assay [16]: Cytochrome P450 7A1 (Homo sapiens) (UniProt P22680)
Nature of the assay: LTEA_HepaRG_CYP7A1: Life Technologies and Expression Analysis (LTEA) Assay for Cytochrome P450 7A1 (CYP7A1) using HepaRG (AID 2283496). Summed up: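 HepaRG, 48 h exposure, 8-pt half-log series from 100 uM, 0.5% DMSO vehicle, duplicates. Readout: TaqMan qRT-PCR mRNA vs three housekeeping genes; bidirectional curve fit against DMSO baseline.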

Read-out in assay [17]: Glutathione S-Transferase (GSTA2), GSTA2 (gene 2939)
Nature of the assay: LTEA_HepaRG_GSTA2: Life Technologies and Expression Analysis (LTEA) Assay for Glutathione S-Transferase (GSTA2) using HepaRG (AID 2283497). Summed up: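 Oxidative-stress marker GSTA2 is quantified by TaqMan qRT-PCR in HepaRG cultures treated 48 h across an eight-point range to 100 uM. Expression is normalized to endogenous controls and compared with 0.5% DMSO vehicle.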

Read-out in assay [18]: Glutamate-cysteine ligase catalytic (GCLC), GCLC (gene 2729)
Nature of the assay: LTEA_HepaRG_GCLC: Life Technologies and Expression Analysis (LTEA) Assay for Glutamate-cysteine ligase catalytic (GCLC) using HepaRG (AID 2283498). Summed up:
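Oxidative-stress marker GCLC is measured as mRNA change in human HepaRG liver cells after 48 h chemical treatment in 0.5% DMSO, eight concentrations from 100 uM. Activity is fitted bidirectionally against vehicle.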

Read-out in assay [19]: growth arrest and DNA damage 45 (GADD45G), GADD45G (gene 10912)
Nature of the assay: LTEA_HepaRG_GADD45G: Life Technologies and Expression Analysis (LTEA) Assay for growth arrest and DNA damage 45 (GADD45G) using HepaRG (AID 2283499). Summed up: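 Human hepatic HepaRG line treated 48 h with chemicals (eight concentrations, half-log steps from 100 uM); transcript induction or repression of GADD45G scored by qRT-PCR versus DMSO vehicle.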

Read-out in assay [20]: Glutathione S-transferase M3 (GSTM3), GSTM3 (gene 2947)
Nature of the assay: LTEA_HepaRG_GSTM3: Life Technologies and Expression Analysis (LTEA) Assay for Glutathione S-transferase M3 (GSTM3) using HepaRG (AID 2283501). Summed up: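 Changes in GSTM3 expression, an oxidative-stress marker, were scored by bidirectional curve fitting against 0.5% DMSO vehicle. Human HepaRG cultures received chemicals for 48 h in duplicate, highest concentration 100 uM with half-log dilutions.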

Values joined by “and” are separate entries in the source; they are usually repeats but may differ in a detail not shown here. Identical values can stand only once. More than one record can exist for a structure, and the calls need not agree. Active and inactive are the calls of the source. How the source made its calls: active means hit-call score of the fitted dose curve at least 0.9, where 1 is the maximum; inactive means score below 0.9.

Chain of Cytochrome P450 3A7 (Homo sapiens) (P24462 whole entry, looked up): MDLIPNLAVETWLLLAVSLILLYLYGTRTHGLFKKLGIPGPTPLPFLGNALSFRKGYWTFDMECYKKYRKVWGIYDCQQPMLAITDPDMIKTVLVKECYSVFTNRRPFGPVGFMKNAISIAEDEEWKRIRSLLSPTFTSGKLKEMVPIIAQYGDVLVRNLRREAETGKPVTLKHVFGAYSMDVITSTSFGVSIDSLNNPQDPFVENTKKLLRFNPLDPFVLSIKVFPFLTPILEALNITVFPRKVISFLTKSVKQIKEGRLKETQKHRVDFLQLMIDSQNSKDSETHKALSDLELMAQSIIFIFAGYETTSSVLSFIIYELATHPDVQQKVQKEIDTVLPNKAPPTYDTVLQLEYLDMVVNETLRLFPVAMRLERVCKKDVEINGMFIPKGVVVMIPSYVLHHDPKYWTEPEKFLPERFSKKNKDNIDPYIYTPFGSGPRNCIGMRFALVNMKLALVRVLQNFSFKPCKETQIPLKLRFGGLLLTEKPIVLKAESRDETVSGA
Chain of Cytochrome P450 3A4 (Homo sapiens) (P08684 whole entry, looked up): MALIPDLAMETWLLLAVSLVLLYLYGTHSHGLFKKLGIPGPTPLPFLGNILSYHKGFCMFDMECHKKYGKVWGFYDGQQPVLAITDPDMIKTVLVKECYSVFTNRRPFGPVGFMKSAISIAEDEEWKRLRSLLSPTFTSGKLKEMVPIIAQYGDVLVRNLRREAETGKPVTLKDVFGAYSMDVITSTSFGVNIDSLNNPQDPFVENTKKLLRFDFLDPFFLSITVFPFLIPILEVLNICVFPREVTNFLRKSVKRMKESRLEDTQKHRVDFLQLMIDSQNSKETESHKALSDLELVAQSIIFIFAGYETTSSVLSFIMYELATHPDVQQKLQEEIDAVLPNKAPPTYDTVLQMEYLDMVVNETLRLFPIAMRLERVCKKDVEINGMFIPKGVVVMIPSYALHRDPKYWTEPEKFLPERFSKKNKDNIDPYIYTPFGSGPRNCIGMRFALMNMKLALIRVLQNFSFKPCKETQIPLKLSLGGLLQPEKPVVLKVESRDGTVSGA
Chain of Cytochrome P450 2C19 (Homo sapiens) (P33261 whole entry, looked up): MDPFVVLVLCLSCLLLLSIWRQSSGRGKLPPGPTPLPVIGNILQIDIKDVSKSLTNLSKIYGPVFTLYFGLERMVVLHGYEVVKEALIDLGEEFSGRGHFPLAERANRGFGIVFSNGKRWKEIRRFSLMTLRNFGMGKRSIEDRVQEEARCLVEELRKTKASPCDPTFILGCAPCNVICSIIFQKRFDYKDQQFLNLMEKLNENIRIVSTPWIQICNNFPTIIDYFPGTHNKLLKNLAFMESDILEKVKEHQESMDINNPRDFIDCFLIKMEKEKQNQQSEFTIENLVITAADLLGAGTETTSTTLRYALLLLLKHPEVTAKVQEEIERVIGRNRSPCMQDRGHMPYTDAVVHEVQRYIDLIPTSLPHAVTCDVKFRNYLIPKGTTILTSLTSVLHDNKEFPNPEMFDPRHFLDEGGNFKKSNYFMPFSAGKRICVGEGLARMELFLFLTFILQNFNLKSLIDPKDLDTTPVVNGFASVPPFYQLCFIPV

A word on the AC50: it is the concentration giving half of the maximal activity seen. On to `COc1cc(-c2ccc(N)c(OC)c2)ccc1N`, for which the molecule was classed as inactive in assay [1], in assay [3], in assay [4], in assay [5], in assay [8] and in assay [9]. The call in assay [10], in [11], in assay [12], in assay [13], in assay [14] and in assay [16] was inactive. The result in assay [17], in assay [18], in assay [19] and in assay [20] was inactive. Further, the concentration at half-maximal activity (AC50) was 3.49 µM (active) and 4.26 µM (active) in assay [2]; 77.4 µM (active) in assay [5]; 38.1 µM (active) and 24.1 µM (active) in assay [6]; 62.6 µM (active) and 50 µM (active) in [7]; 19.9 µM (active) in assay [8]; 80.3 µM (active) in [9]. Further, the AC50 in assay [10] was 13.3 µM (active); in [13], 82.9 µM (active); in assay [15] it was 46.3 µM (active) and 32.8 µM (active); in assay [16], 57.4 µM (active).
Regarding `O=[N+]([O-])c1ccc(O)c([N+](=O)[O-])c1`, the AC50 in assay [1] was 22.3 µM (active); in assay [2], 16 µM (active); in assay [3], 19.5 µM (active); in assay [4], 40.1 µM (active); in assay [5], 21.8 µM (active); in assay [6] it was 20.5 µM (active). For the same molecule, the AC50 was 31.5 µM (active) in [7]; 22.2 µM (active) in assay [8]; 89.7 µM (active) in [9]; 12.9 µM (active) in assay [10]; 12.5 µM (active) in assay [11]; 16.4 µM (active) in assay [13]. The half-maximal activity concentration (AC50) is 10.6 µM (active) in assay [14]; 18.7 µM (active) in assay [15]; 25.6 µM (active) in assay [16]; 17 µM (active) in assay [17]; 90.6 µM (active) in assay [19]; 12.7 µM (active) in assay [20]. The result in [12] was inactive.
Turning to `CC(=O)[O][Hg][c]1ccccc1`, the AC50 in [1] is 26.6 µM (active); in assay [2] it was 6.12 µM (active); in assay [3], 5 µM (active); in assay [4] it was 5 µM (active); in assay [5], 0.862 µM (active); in assay [6], 13.2 µM (active). The AC50 in assay [8] was 3.76 µM (active); in [11], 26.9 µM (active); in [13], 5 µM (active); in [14], 11 µM (active); in assay [15], 13 µM (active); in [17], 25.4 µM (active). The AC50 was 23.1 µM (active) in assay [18] and 82.8 µM (active) in assay [19]. For the same molecule, the call in [7], in assay [9], in [12] and in assay [20] was inactive.
In the case of `CCOP(=S)(OCC)SCSP(=S)(OCC)OCC`, the call in assay [1], in [5], in [7], in assay [9], in assay [10] and in assay [11] was inactive. Besides, the call in assay [12], in assay [17] and in [20] was inactive. Further, the AC50 in [2] is 13 µM (active); in assay [3], 26.1 µM (active); in [4], 0.121 µM (active); in assay [6] it was 19.2 µM (active); in assay [8], 12.5 µM (active); in [13], 50 µM (active). Further, the AC50 in [14] is 0.236 µM (active); in assay [15], 12.1 µM (active); in assay [16], 9.92 µM (active); in [18], 0.0663 µM (active); in assay [19], 1.49 µM (active).
